A short description of test [1]: HepG2 liver cancer cell viability effects, profiling panel, resazurin fluorescence, 24 h, PK04 Diversity Set (AID 1172). Also: test concentration not given here. Conditions: higher = more signal.
Test [2] in a line: basal S. cerevisiae growth modulation, no modifier, primary screen, OD600, strain BY4716, 24 h, basal condition (AID 1173). The settings on record: OD600, 24 h, higher = more signal, called active from +8 up or from −8 down.
A short description of test [3]: MM1S myeloma cell viability, profiling panel, resazurin fluorescence, basal, 24 h, PK04 Diversity Set (AID 1174).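 Also: MM1S multiple myeloma cell line; test concentration not given here.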 The settings on record: higher = more signal, called active from +8 up or from −8 down.
In test [4] the target is Dihydroorotate dehydrogenase (quinone), mitochondrial (Plasmodium falciparum (isolate 3D7)) (UniProt Q08210). Kind of test: PfDHODH enzyme inhibitors, primary screen, biochemical, C-terminal His tag, absorbance 600 nm (AID 1175).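 Also: recombinant parasite enzyme with a five histidine tag at its C terminus; test concentration not given here.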 Conditions: DCIP absorbance 600 nm, higher = more signal, called active from +8 up or from −8 down.
Sequence of Dihydroorotate dehydrogenase (quinone), mitochondrial (Plasmodium falciparum (isolate 3D7)) (Q08210 whole entry, looked up): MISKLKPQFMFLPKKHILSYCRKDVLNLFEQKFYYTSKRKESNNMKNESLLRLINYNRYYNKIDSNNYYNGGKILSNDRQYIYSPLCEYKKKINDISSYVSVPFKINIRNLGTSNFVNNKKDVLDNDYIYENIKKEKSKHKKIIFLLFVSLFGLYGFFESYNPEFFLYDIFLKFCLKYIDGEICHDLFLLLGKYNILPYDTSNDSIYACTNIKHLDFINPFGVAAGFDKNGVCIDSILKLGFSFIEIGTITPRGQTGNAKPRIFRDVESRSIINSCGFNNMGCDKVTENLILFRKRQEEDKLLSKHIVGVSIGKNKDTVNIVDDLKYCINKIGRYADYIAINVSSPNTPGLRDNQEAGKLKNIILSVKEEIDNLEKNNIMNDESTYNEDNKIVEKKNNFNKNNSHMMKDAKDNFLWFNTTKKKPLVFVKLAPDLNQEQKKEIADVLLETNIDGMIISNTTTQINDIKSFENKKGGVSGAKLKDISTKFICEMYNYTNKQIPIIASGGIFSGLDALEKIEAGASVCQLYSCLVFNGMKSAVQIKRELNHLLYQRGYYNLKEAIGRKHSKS
Test [5] can be described thus: P. aeruginosa biofilm formation inhibitors, primary screen, strain PAO1, LB-PBS medium, absorbance 600 nm (AID 1176). Also: test concentration not given here. The settings on record: P. aeruginosa PAO1 growth/biofilm, A600, 12 h; higher = more signal.
A short description of test [6]: S. cerevisiae RM11-1a growth modifiers, primary screen, strain RM11-1a, OD600, basal, 24 h (AID 1177).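 Also: cultures grown under basal conditions with no added stressor; test concentration not given here.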 The settings on record: OD600, 24 h, higher = more signal, called active from +8 up or from −8 down.
Test [7] in a line: E. coli acrAB mutant growth effects, primary screen, E. coli filamentation inducers, strain DRC39, OD650, 24 h (AID 1178).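 Also: growth measured as culture turbidity by optical density at 650 nm; test concentration not given here.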 Conditions: higher = more signal, called active from +8 up or from −8 down.
Test [8] is described as follows: E. coli acrAB mutant growth effects, primary screen, E. coli filamentation inducers, strain DRC39, OD650, 48 h (AID 1179).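 Also: screen aims at cell division blockers that make cells filament.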 Conditions: E. coli DRC39 delta-acrAB growth, higher = more signal, called active from +8 up or from −8 down.
The nature of test [9]: RPMI8226 myeloma cell viability, profiling panel, resazurin fluorescence, basal, 24 h, PK04 Diversity Set (AID 1180).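 Also: RPMI8826 multiple myeloma cell line at 5000 cells per well; test concentration not given here.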 The settings on record: higher = more signal. For orientation: Resazurin is reduced to fluorescent resorufin, in cell work by metabolically active cells.
The target of test [10] is E3 ubiquitin-protein ligase XIAP (Homo sapiens) (UniProt P98170). Kind of test: XIAP binders, primary screen, biophysical, small-molecule microarray, fluorescence 635 nm (AID 1181).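 Also: score merges 667 nm emission and signal to noise over triplicate slides.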 The settings on record: small-molecule microarray binding, higher = more signal.
Sequence of E3 ubiquitin-protein ligase XIAP (Homo sapiens) (P98170 whole entry, looked up): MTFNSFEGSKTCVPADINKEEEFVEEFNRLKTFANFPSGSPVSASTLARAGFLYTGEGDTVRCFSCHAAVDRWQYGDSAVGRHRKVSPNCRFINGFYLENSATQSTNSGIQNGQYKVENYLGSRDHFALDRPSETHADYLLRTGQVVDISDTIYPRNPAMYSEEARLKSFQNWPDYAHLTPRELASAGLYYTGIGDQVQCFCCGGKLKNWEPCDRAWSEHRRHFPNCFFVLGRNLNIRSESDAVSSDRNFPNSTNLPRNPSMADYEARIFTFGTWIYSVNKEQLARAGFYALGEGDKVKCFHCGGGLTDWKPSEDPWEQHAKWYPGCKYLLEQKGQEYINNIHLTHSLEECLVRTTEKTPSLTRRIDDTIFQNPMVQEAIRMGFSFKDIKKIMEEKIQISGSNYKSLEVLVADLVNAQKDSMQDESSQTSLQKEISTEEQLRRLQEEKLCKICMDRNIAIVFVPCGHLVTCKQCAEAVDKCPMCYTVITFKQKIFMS

Calls of active or inactive are those of the source. Unless noted, no rule for the calls is given here.

With `CS(=O)(=O)CCOC(=O)C1=CC(CCCO)=CC(c2cccs2)N(Cc2cccc(OC(F)(F)F)c2)C=C1C(=O)OCCS(C)(=O)=O` (stereo not given), the z-score in test [1] is -0.746; in test [2] it was -3.44 (inactive); in [3] it was -1.21 (inactive); in [5], 1.52 (inactive); in test [6], 0.0788 (inactive); in test [7], 0.596 (inactive). Further, the figures for the z-score in test [8] and in [9] were -0.0926 (inactive) and -0.96, respectively. For the same compound, the composite z-score is -0.407 (inactive) in [4] and -0.268 in [10].
`O=C1[C@H]2[C@H]3[C@H](O)[C@H](O)CC(=NOC[C@@H](O)COCc4ccco4)[C@H]3CC[C@H]2C(=O)N1Cc1ccc2c(c1)OCO2`: the z-score in [1] is 0.102; in test [2], 0.684 (inactive); in [3] it was -0.293 (inactive); in test [5], -0.85 (inactive); in [6], 0.0885 (inactive); in [7], 0.786 (inactive). Further, the z-score is 1.11 (inactive) in test [8] and 0.263 in test [9]. In addition, the composite z-score in test [4] is -0.566 (inactive); in [10], 0.0049.
Consider `C=CCN1C(=O)[C@]2(O[C@H](CCn3cc(CCO)nn3)[C@@H]([Si](C)(C)c3ccc(OC)cc3)[C@@H]2C)c2cc(N3CCOC3=O)ccc21`, for which the z-score is -0.0584 in test [1]; -0.528 (inactive) in test [2]; -0.368 (inactive) in [3]; 0.614 (inactive) in [5]; 0.817 (inactive) in test [6]; -0.815 (inactive) in [7]. In addition, the z-score in test [8] is -1.18 (inactive); in test [9] it was -0.789. In addition, the composite z-score in test [4] is -0.173 (inactive); in test [10], -0.124.
For `CC(=O)OC[C@H]1O[C@H](CC=NOC[C@@H](C)[C@H](OCc2ccccc2)C(C)C)C=C[C@@H]1OC(C)=O`, the z-score is 0.643 in [1]; 0.904 (inactive) in test [2]; -0.473 (inactive) in test [3]; 0.0738 (inactive) in test [5]; -0.0321 (inactive) in test [6]; 0.204 (inactive) in [7]. The z-score in test [8] is 0.193 (inactive); in [9], 0.692. Besides, the composite z-score was -0.298 (inactive) in [4] and -0.0571 in [10].
On to `COc1ccc(OC[C@H]2Cc3c(-c4ccccc4)nc4c(c3CO2)CN(CCOc2ccccc2)CC4)cc1`, for which the z-score in [1] is -0.376; in test [2], -2.37 (inactive); in [3] it was -0.0593 (inactive); in test [5] it was -0.765 (inactive); in [6] it was -0.314 (inactive); in test [7] it was -1.17 (inactive). Also, the z-score is -0.458 (inactive) in test [8] and 0.578 in [9]. Moreover, the results for the composite z-score in [4] and in [10] were -3.16 (inactive) and -0.111, respectively.
Take `C/C=C\[C@@H](NCc1ccccc1Br)[C@@H](O)Cc1ccccc1`: the z-score is -0.391 in test [1]; -9.3 (active) in [2]; -0.393 (inactive) in test [3]; -1.61 (inactive) in test [5]; -0.572 (inactive) in [6]; -0.179 (inactive) in test [7]. Also, the z-score in test [8] was -1.18 (inactive); in test [9], -0.645. The composite z-score was -2.11 (inactive) in test [4] and 0.0785 in test [10].
For `COc1cccc([C@@H]2Oc3ccc(Br)cc3C(=O)[C@H]2O)c1`, the z-score in [1] was -0.41; in test [2], -14.5 (active); in [3], -1.99 (inactive); in test [5], -0.0782 (inactive); in test [6], -0.361 (inactive); in test [7] it was 0.255 (inactive). In addition, the z-score in test [8] is 0.139 (inactive); in test [9] it was -1.02. For the same compound, the results for the composite z-score in [4] and in test [10] were -0.071 (inactive) and -0.391, respectively.
On to `COc1ccc(O[C@H]2C=C[C@@H](c3ccccc3)O[C@@H]2CON=C[C@@H](C)[C@H](OCc2ccccc2)C(C)C)cc1`, for which the z-score in [1] was -0.821; in test [2], 0.742 (inactive); in [3], -1.69 (inactive); in [5], -0.348 (inactive); in [6] it was 0.443 (inactive); in test [7], 0.335 (inactive). In addition, the z-score in test [8] was 1.01 (inactive); in [9] it was -0.854. In addition, the figures for the composite z-score in [4] and in test [10] were -0.896 (inactive) and 0.144, respectively.
Regarding `COc1ccc(O[C@H]2C=C[C@@H](c3ccccc3)O[C@@H]2COC(=O)CCC(C)=NOC(C)CN2CCCCc3nc(C)c(C)cc32)cc1` (stereo not given in full), the z-score in test [1] was 0.957; in test [2] it was 0.756 (inactive); in [3], 1.1 (inactive); in test [5], -0.279 (inactive); in [6] it was 0.181 (inactive); in test [7], 0.825 (inactive). Also, the values for the z-score in test [8] and in test [9] were 0.42 (inactive) and 0.948, respectively. Further, the composite z-score in [4] was 0.0159 (inactive); in [10], 0.533.
Regarding `CCCNC(=O)OC[C@H]1O[C@H](CCON=C[C@@H](OC)[C@H](C)C=CCC(=O)OC)C=C[C@@H]1Oc1ccc(OC)cc1`, the z-score in test [1] is 0.173; in test [2], 0.746 (inactive); in test [3], 0.345 (inactive); in [5], -0.537 (inactive); in [6], 0.198 (inactive); in test [7], 0.356 (inactive). For the same compound, the z-score was 0.138 (inactive) in test [8] and 1.95 in test [9]. The composite z-score in test [4] was 0.329 (inactive); in test [10], -0.0361.

The record behind these values is PubChem BioAssay.
